Test [1] has as its target Bile acid receptor (Homo sapiens) (UniProt Q96RI1). Kind of test: qHTS assay for small molecule antagonists of farnesoid X receptor signaling (AID 588526). Further: on the % scale 0 is the no-effect control and ±100 the full control effect. The method in brief: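 Concentration-response titrations were fitted to the Hill equation for half-maximal inhibition and maximal response, with data normalised to 50 uM chenodeoxycholic acid and DMSO control wells. Cells: FXR-UAS-bla HEK293T, dialyzed FBS.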

For test [2] the target is unchanged. Kind of test: qHTS assay for small molecule agonists of farnesoid X receptor signaling (AID 588527).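 Further: series mostly up to about 77 µM; 0% = vehicle basal and 100% = reference agonist.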 Particulars: HEK293T FXR-UAS-bla, beta-lactamase ratio, 16 h; activation: stronger effect = higher value. An outline of the steps:
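Read-out: beta-lactamase reporter fluorescence with CCF4 substrate in GeneBLAzer FXR-UAS-bla HEK293T cells, after 16 h compound exposure at 37 C. Response scaled between DMSO basal (0%) and chenodeoxycholic acid at 100 uM (100%).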

The target in test [3] is Peroxisome proliferator-activated receptor delta (Homo sapiens) (UniProt Q03181). The experiment in a line: qHTS assay for small molecule agonists of peroxisome proliferator-activated receptor delta signaling (AID 588534).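 Further: 0% = DMSO basal wells and 100% = positive control agonist at 10 µM.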 The method in brief: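 Agonist-mode beta-lactamase reporter readout (CCF4 dye, 2 h at RT) after 18 h at 37 °C exposure to a titration; Hill-equation fitting gave EC50 and maximal response.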

Test [4] can be described thus: qHTS assay for small molecule antagonists of peroxisome proliferator-activated receptor delta signaling (AID 588535; active means well fitted inhibition curve with a large enough effect in the signal ratio, with a control signal flat, not every such curve was filed as active; the % refers to the signal ratio;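 on max response: cells co-treated with a PPAR-delta agonist as stimulator during compound exposure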). The following applies: HEK293T PPARd-UAS-bla, beta-lactamase FRET ratio, 18 h; 460 nm channel. The method in brief:
(§1)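 Inhibition of PPAR-delta response element-driven beta-lactamase expression is measured in HEK293T cells exposed to a compound titration series for 18 hrs at 37 C. Half-maximal inhibition comes from Hill equation fitting.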

The target of test [5] is Peroxisome proliferator-activated receptor delta (Homo sapiens) (UniProt Q03181). The description is as above. An outline of the steps:
as §1

In test [6] the target is Vitamin D3 receptor (Homo sapiens) (UniProt P11473). Kind of test: qHTS assay for small molecule agonists of vitamin D receptor signaling (AID 588543).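 Further: 0% = DMSO basal and 100% = reference agonist control.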 The method in brief: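 GeneBLAzer VDR-UAS-bla HEK293T cells in 2% charcoal-stripped FBS medium were dosed with compound titrations for 16 h at 37 °C; CCF4 β-lactamase readout (405 nm ex, 460/530 nm em). EC50 and efficacy from Hill fits, normalized to 50 nM calcitriol (100%) and DMSO (0%).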

Test [7] deals with Retinoic acid receptor RXR-alpha (Homo sapiens) (UniProt P19793). The experiment in a line: qHTS assay for small molecule agonists of retinoid X receptor alpha signaling (AID 588544).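 Further: 0% = DMSO basal wells and 100% = reference agonist.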
In test [8] the target is Thyroid hormone receptor beta (Homo sapiens) (UniProt P10828). The experiment in a line: qHTS assay for small molecule agonists of thyroid hormone receptor beta signaling (AID 588545).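 Further: 0% = DMSO only and 100% = 10 nM T3.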 The method in brief:
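TR-UAS-bla-GripTite HEK 293 cells in medium with 2% charcoal/dextran FBS, 0.1 mM NEAA and 1 mM sodium pyruvate were treated with titrated compounds for 18 hrs at 37 C. Beta-lactamase reporter was read with CCF4 dye (ex 405, em 460/530 nm); EC50 from Hill fits.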

Test [9] is described as follows: qHTS assay for small molecule antagonists of retinoid X receptor alpha signaling (AID 588546; active means well fitted inhibition curve with a large enough effect in the signal ratio, with a control signal flat, not every such curve was filed as active; the % refers to the signal ratio;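 further: cells stimulated with 9-cis-retinoic acid as agonist; on the % scale 0 is the no-effect control and ±100 the full control effect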). The following applies: HEK293T RXRa-UAS-bla, beta-lactamase ratio, antagonist mode; measured here: W530 green channel, cytotoxicity proxy. An outline of the steps:
(§2)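 Beta-lactamase reporter inhibition, read as CCF4 fluorescence ratio (ex 405, em 460/530 nm) after 2 h at RT. HEK293T UAS-bla cells, 2500/well, were stimulated with 9-cis-RA at 500 or 100 nM final alongside test compound for 18 h at 37 C.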

Test [10] concerns the target Retinoic acid receptor RXR-alpha (Homo sapiens) (UniProt P19793). Described as above. Particulars: HEK293T RXRa-UAS-bla, beta-lactamase ratio, antagonist mode. The method in brief:
as §2

Test [11] addresses Thyroid hormone receptor beta (Homo sapiens) (UniProt P10828). Kind of test: qHTS assay for small molecule antagonists of thyroid hormone receptor beta signaling (AID 588547; active means well fitted inhibition curve with a large enough effect in the signal ratio, with a control signal flat, not every such curve was filed as active; the % refers to the signal ratio;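 further: cells stimulated with 0.4 nM T3 agonist during compound exposure; series mostly up to about 77 µM; on the % scale 0 is the no-effect control and ±100 the full control effect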). The following applies: TR-UAS-bla HEK293, beta-lactamase ratio, antagonist mode, 18 h. The method in brief: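 TR-UAS-bla GripTite HEK293 cells in 2% charcoal/dextran FBS medium were preincubated 4 h at 37 C, given compound (0.59 nM to 92 uM) plus 0.4 nM T3 (final) for 18 h, then CCF4 for 2 h at RT; Hill fit gave IC50.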

Test [12] is described as follows: qHTS assay for small molecule agonists of the antioxidant response element (ARE) signaling pathway (AID 651741; active means well fitted activation curve with a large enough effect in the signal ratio; the % refers to the signal ratio; further: potency means the concentration at half of the fitted maximal effect; on activation: % of control where 0% means no effect). An outline of the steps:
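Reporter: beta-lactamase under ARE, stably in HepG2. Exposure: 16 h, 37 C, compounds delivered in DMSO by pin tool after 5 h cell preincubation. Readout: FRET substrate fluorescence after 2 h at RT.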

A short description of test [13]: qHTS assay for small molecule activators of the p53 signaling pathway (AID 651743; active means well fitted activation curve with a large enough effect in the signal ratio, not every such curve was filed as active; the % refers to the signal ratio; further: series mostly up to about 92 µM; % of control where 0% means no effect). Particulars: HCT-116 p53RE-bla, beta-lactamase FRET ratio, 16 h; activation: stronger effect = higher value. An outline of the steps:
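Agonist-mode quantitative HTS in HCT-116 cells carrying a p53-response-element beta-lactamase reporter; 16 h compound treatment at 37 C, then FRET substrate loading for 2 h at room temperature and fluorescence read.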

A short description of test [14]: qHTS assay for environmental chemicals that activate the Aryl hydrocarbon Receptor (AhR) signaling pathway (AID 651777; active means well fitted curve in the direction sought with a large enough effect; an effect the other way counts as inactive or inconclusive; further: % of control where 0% means no effect; nearly all actives have a fitted effect of over 15% in size). Particulars: 1A2-DRE human hepatoma cells, luciferase, 24 h; activation: stronger effect = higher value. An outline of the steps: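 Measured luciferase activity, read 30 min after One-Glo addition at room temperature, from human hepatoma cells bearing a dioxin response element–CYP1A2 promoter reporter and exposed to compound for 24 hr at 37 C.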

The target of test [15] is Peroxisome proliferator-activated receptor alpha (Homo sapiens) (UniProt Q07869). The experiment in a line: qHTS assay for small molecule agonists of the peroxisome proliferator-activated receptor alpha (PPARalpha) signaling pathway (AID 651778; active means well fitted curve in the direction sought with a large enough effect; an effect the other way counts as inactive or inconclusive; further: % of control where 0% means no effect). The following applies: PathHunter PPARalpha complementation, chemiluminescence, 6 h; max response: stronger effect = higher value. The method in brief: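 Cells plated at 2,000/well and held overnight at 37 C, 5% CO2, then compound added by pin tool for 6 hr; after PathHunter detection reagent and 60 min at room temperature, chemiluminescence from enzyme complementation was read.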

The nature of test [16]: qHTS assay for small molecule agonists of the antioxidant response element (ARE) signaling pathway measured by Nrf2-dependant transcriptional activity (AID 720636; active means well fitted curve in the direction sought with a large enough effect in the repeat runs; an effect the other way counts as inactive or inconclusive;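 further: HepG2 cells with an ARE-driven luciferase reporter; % of control where 0% means no effect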). An outline of the steps:
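In HepG2 cells engineered with an Nrf2-responsive luciferase gene, ARE induction was quantified as luminescence after 16 hr compound treatment at 37 C.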

Test [17] is described as follows: qHTS assay for small molecule agonists of the antioxidant response element (ARE) signaling pathway measured by Nrf2-dependant transcriptional activity - cell viability counter screen (AID 720653; active means well fitted curve in the direction sought with a large enough effect in the repeat runs; an effect the other way counts as inactive or inconclusive; further: on the % scale 0 is the no-effect control and ±100 the full control effect). The following applies: ARE-bla HepG2 viability, CellTiter-Glo ATP luminescence, 16 h; max response: stronger effect = lower value. An outline of the steps: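 ARE-bla HepG2 cells (2,000/well) rested 5 hrs at 37C/5% CO2, then exposed to compounds in DMSO for 16 hrs. Viability was read in the same wells as intracellular ATP by luminescence, 30 min at room temperature after reagent addition.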

The nature of test [18]: qHTS assay for cell viability of HEK293 cells (AID 743288; active means well fitted curve in the direction sought with a large enough effect; an effect the other way counts as inactive or inconclusive; further: on the % scale 0 is the no-effect control and ±100 the full control effect; nearly all actives have a fitted effect of over 50% in size). Particulars: ATP luminescence (CellTiter-Glo), 18 h; max response: stronger effect = lower value. The method in brief:
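After 18 h compound exposure at 37 C, parental HEK293 cells (2,000/well) are lysed with CellTiter-Glo and luminescence is read following 30 min at room temperature.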

Test [19] can be described thus: qHTS assay for cell viability of the p53RE-bla HCT-116 cell line (AID 743292; active means well fitted curve in the direction sought with a large enough effect; an effect the other way counts as inactive or inconclusive; further: on the % scale 0 is the no-effect control and ±100 the full control effect; nearly all actives have a fitted effect of over 55% in size). An outline of the steps:
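Intracellular ATP of p53RE-bla HCT-116 cells measured by luciferase luminescence following 16 h compound incubation at 37 C; DMSO-only wells served as vehicle controls.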

Test [20] concerns the target Nuclear receptor subfamily 1 group I member 2 (Rattus norvegicus) (UniProt Q9R1A7). The experiment in a line: qHTS assay for small molecule activators of the rat pregnane X receptor (rPXR) signaling pathway (AID 651751; call rule not given here; further: 0% is about no effect). Particulars: rPXR reporter cells, luciferase (One-Glo), 24 h.

Each structure is given as a SMILES string. Inconclusive results are not listed. Active and inactive are the calls of the source. Unless noted, the call rests on the fitted dose curve.

Chain of Thyroid hormone receptor beta (Homo sapiens) (P10828 whole entry, looked up): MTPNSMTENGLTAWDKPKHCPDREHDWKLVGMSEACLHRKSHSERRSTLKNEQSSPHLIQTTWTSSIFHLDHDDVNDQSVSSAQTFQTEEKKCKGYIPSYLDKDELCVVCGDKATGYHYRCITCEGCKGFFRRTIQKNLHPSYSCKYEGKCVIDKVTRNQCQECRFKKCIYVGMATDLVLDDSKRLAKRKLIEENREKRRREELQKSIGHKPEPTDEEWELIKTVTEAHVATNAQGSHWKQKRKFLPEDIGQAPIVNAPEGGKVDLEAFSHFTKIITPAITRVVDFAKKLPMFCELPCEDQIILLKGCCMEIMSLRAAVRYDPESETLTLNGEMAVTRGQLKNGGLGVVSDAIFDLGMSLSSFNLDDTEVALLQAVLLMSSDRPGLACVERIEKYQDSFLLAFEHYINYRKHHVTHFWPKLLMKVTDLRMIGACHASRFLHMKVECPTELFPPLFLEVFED
Chain of Bile acid receptor (Homo sapiens) (Q96RI1 whole entry, looked up): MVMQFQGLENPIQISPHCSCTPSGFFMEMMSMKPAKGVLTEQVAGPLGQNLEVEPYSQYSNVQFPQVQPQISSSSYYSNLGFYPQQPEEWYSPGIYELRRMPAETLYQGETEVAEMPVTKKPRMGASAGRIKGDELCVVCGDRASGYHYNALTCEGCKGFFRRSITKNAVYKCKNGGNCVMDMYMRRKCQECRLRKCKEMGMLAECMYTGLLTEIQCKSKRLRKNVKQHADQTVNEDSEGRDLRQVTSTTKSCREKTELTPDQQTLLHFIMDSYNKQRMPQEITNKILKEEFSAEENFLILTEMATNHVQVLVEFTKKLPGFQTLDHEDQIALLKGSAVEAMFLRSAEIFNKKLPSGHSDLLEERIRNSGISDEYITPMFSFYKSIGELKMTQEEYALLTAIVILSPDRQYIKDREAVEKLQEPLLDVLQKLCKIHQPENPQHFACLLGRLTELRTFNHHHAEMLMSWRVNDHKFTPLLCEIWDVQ
Chain of Peroxisome proliferator-activated receptor delta (Homo sapiens) (Q03181 whole entry, looked up): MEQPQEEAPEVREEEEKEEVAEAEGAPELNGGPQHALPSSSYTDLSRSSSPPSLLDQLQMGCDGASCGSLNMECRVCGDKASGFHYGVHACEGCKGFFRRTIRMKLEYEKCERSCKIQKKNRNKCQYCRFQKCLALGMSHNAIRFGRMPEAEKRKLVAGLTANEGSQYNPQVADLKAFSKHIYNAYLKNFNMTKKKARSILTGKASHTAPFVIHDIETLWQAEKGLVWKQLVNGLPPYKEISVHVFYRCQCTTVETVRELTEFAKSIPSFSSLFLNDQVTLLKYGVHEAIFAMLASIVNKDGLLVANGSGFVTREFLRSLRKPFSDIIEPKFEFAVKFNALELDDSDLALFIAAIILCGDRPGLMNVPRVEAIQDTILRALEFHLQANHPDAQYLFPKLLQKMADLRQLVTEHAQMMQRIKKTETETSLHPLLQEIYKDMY
Chain of Peroxisome proliferator-activated receptor alpha (Homo sapiens) (Q07869 whole entry, looked up): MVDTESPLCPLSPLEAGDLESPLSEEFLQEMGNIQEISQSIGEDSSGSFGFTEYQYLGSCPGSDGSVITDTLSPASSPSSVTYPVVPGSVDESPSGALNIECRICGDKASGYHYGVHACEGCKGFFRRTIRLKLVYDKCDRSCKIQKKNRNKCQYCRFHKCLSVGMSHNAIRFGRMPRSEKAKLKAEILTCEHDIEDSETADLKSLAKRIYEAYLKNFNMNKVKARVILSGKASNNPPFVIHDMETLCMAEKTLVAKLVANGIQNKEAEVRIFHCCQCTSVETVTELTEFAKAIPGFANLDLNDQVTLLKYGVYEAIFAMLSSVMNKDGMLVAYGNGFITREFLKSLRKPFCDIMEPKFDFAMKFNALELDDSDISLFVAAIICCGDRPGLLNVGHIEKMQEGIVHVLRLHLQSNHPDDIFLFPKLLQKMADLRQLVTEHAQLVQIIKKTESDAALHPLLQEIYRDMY
Chain of Retinoic acid receptor RXR-alpha (Homo sapiens) (P19793 whole entry, looked up): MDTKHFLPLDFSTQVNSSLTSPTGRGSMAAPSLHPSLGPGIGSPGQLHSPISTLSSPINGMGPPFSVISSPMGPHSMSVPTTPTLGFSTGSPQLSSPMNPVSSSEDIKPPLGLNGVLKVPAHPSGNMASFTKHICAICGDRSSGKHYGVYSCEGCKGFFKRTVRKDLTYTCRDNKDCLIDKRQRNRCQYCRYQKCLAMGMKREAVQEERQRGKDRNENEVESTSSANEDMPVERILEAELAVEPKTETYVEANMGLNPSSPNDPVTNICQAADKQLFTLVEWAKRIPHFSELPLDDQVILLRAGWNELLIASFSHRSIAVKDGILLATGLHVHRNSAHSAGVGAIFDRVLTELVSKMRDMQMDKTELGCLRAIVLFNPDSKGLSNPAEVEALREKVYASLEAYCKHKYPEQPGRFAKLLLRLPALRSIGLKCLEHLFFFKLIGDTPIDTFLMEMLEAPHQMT
Chain of Nuclear receptor subfamily 1 group I member 2 (Rattus norvegicus) (Q9R1A7 whole entry, looked up): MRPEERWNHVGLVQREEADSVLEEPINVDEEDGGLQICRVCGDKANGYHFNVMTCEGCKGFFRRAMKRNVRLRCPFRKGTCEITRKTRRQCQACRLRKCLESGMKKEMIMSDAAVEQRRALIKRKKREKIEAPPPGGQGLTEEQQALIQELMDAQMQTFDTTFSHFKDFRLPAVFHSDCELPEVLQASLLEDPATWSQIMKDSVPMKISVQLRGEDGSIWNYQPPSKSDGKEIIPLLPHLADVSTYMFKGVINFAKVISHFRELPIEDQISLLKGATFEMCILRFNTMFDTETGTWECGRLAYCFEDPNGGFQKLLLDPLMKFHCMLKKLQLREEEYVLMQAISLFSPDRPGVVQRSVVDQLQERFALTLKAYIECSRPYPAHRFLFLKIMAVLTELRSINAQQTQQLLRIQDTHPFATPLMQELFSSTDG
Chain of Vitamin D3 receptor (Homo sapiens) (P11473 whole entry, looked up): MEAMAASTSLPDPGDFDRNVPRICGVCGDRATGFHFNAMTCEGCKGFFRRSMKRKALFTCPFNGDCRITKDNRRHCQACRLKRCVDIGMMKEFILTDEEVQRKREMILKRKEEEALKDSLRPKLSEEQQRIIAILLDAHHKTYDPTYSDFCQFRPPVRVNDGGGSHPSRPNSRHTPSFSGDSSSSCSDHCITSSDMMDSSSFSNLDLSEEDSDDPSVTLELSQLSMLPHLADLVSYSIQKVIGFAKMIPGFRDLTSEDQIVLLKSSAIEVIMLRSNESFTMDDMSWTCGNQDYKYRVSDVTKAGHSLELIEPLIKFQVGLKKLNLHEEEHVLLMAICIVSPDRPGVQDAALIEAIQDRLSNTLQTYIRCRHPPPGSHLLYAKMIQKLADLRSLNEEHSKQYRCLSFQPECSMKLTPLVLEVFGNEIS

In the case of `Nc1nc(N)nc(N)n1`, the Potency result in test [1], in [5], in test [7], in test [8], in test [12] and in [16] was “inactive” in each case. Moreover, the Potency result in [19] was “inactive”. Further, the activation in test [2] is 0.442% (inactive); in test [13], -2.16% (inactive); in test [14], -1.1% (inactive). For the same molecule, the result in test [3] and in test [6] was inactive. The max response was 16% in [4]; -0.207% in [9]; -7.03% (inactive) in test [10]; -3.29% (inactive) in test [15]; -2.99% (inactive) in test [17]; -12% (inactive) in test [18]. Further, the max response in test [20] is -3.43% (inactive). The activity change % (negative = inhibition) in [11] was -6.25% (inactive).

As for `CCOP(=O)(OCC)Oc1cc(C)nc(C(C)C)n1`, the Potency entry in [1], in [5], in test [8] and in test [16] was “inactive” in each case. Besides, the activation was -3.07% (inactive) in test [2] and -0.423% (inactive) in [14]. In test [3], the call was inactive. Further, the max response in test [4] was 22.9%; in test [9], 13.6%; in test [10] it was 18.7% (inactive); in [15], -1.71% (inactive); in [17], 16.1% (inactive); in [18], 7.77% (inactive). The max response in [20] was -12.9% (inactive).

Consider `CCC(C)c1ccc(O)cc1` (stereo not given), for which the Potency entry in test [1], in [7], in test [8], in test [16] and in test [19] was “inactive” in each case. For the same molecule, the activation in [2] is -4.25% (inactive). In addition, the max response in [9] is -3.19%; in test [10], -17.8% (inactive); in test [15], -0.201% (inactive); in test [18] it was -7.5% (inactive); in [20], -4.44% (inactive). Further, the activity change % (negative = inhibition) in [11] is 6.18% (inactive).

Turning to `CCCSP(=O)(OCC)Oc1ccc(Br)cc1Cl` (stereo not given), the Potency entry in test [1], in test [5], in [7], in [8] and in test [16] was “inactive” each time. Besides, the activation was 3.54% (inactive) in test [2], 3.94% (inactive) in test [13] and 3.36% (inactive) in [14]. Moreover, the outcome in [3] and in test [6] was inactive. The max response was 5.89% in test [4]; -0.001% (inactive) in test [15]; -7.9% (inactive) in [17]; -22.2% (inactive) in test [18]; 7.3% (inactive) in [20]. In test [11], the activity change % (negative = inhibition) was 3.3% (inactive).

On to `CNc1cnn(-c2cccc(C(F)(F)F)c2)c(=O)c1Cl`, for which the Potency entry in test [1], in [5] and in test [8] was “inactive” each time. Moreover, the activation in test [2] was -1.1% (inactive); in [13], 1.24% (inactive). Moreover, the call in [3] and in test [6] was inactive. The max response was 18.9% in [4]; -2.6% in test [9]; 8.14% (inactive) in test [10]; -1.19% (inactive) in test [15]; 3.99% (inactive) in test [17]; -7.33% (inactive) in test [18]. Also, the activity change % (negative = inhibition) in test [11] is 8.76% (inactive).

On to `Cc1ccn2nc(S(=O)(=O)Nc3c(F)cccc3F)nc2n1`, for which the Potency entry in test [1], in [5], in test [7], in [16] and in test [19] was “inactive” each time. Further, the activation is -2.19% (inactive) in test [2] and -0.461% (inactive) in test [14]. In addition, the call in test [3] and in test [6] was inactive. The max response in test [4] is 35.3%; in test [9] it was 2.3%; in [10] it was -2.18% (inactive); in test [15], 0.276% (inactive); in test [17], 14.2% (inactive); in [20], -3.4% (inactive).

With `CCC(C)(c1ccc(O)cc1)c1ccc(O)cc1`, the Potency result in test [1], in test [7], in test [8], in test [16] and in test [19] was “inactive” each time. Further, the results for the activation in test [2], in test [13] and in [14] were 1.29% (inactive), -1.26% (inactive) and -1.12% (inactive), respectively. In addition, in [11], the activity change % (negative = inhibition) is 5.47% (inactive). For the same molecule, the Potency in test [12] was 54.5 µM (active). Further, the max response is -1.57% (inactive) in test [15], -14.2% (inactive) in test [17], -0.148% (inactive) in [18] and -0.68% (inactive) in test [20].

For the molecule `CCN(CC)C(=O)SCc1ccc(Cl)cc1`, the Potency entry in [1], in test [7], in [8] and in [19] was “inactive” in each case. In addition, the activation in [2] is 5.41% (inactive); in test [13], 1.13% (inactive); in test [14] it was 2.07% (inactive). Further, the outcome in [6] was inactive. The max response in [9] was -13.2%; in test [10], -31.3% (inactive); in [15], -1.35% (inactive); in [17] it was -5.19% (inactive); in [18], -14.7% (inactive); in test [20], 1.53% (inactive). Also, the activity change % (negative = inhibition) in [11] is 12% (inactive).

With `COC(=O)C(C)Oc1ccc(Oc2ccc(Cl)cc2Cl)cc1` (stereo not given), the Potency entry in [1], in [7], in test [8], in test [16] and in test [19] was “inactive” in each case. The figures for the activation in test [2], in [13] and in test [14] were -6.35% (inactive), -3.5% (inactive) and -0.824% (inactive), respectively. For the same molecule, the result in [3] was inactive. Besides, the max response in [9] is -8.87%; in [10], -16.7% (inactive); in [17], -5.74% (inactive); in test [18], -4.71% (inactive); in test [20], -0.585% (inactive). Besides, the activity change % (negative = inhibition) in test [11] was 8.67% (inactive).

The record behind these values is PubChem BioAssay (NCATS).
